In PubChem BioAssay AID1851 (National Center for Advancing Translational Sciences (NCATS), 2009):
The whole screen tested about 16,000 compounds, of which about 5,800 (36%) were called active. Inconclusive results (about 23%) are left out. The list shows a part of the results. Values without a mark were called inactive. Calls follow the shape of the dose curve; as a rule, active = well fitted curve in the direction sought with a large enough effect; inconclusive = small, poorly fitted or top-dose-only effect, or effect the other way; inactive = no such curve, though single readings can be large or run the other way.

What follows are compounds tested against Cytochrome P450 2C19 (Homo sapiens) (UniProt P33261) (assay: Cytochrome panel assay with activity outcomes). Conditions: recombinant CYP, pro-luciferin dealkylation, luminescence, p450-cyp2c19; series mostly up to 57.1 µM; activity, negative = inhibition: at the top concentration.
Chain of Cytochrome P450 2C19 (Homo sapiens) (P33261 whole entry, looked up): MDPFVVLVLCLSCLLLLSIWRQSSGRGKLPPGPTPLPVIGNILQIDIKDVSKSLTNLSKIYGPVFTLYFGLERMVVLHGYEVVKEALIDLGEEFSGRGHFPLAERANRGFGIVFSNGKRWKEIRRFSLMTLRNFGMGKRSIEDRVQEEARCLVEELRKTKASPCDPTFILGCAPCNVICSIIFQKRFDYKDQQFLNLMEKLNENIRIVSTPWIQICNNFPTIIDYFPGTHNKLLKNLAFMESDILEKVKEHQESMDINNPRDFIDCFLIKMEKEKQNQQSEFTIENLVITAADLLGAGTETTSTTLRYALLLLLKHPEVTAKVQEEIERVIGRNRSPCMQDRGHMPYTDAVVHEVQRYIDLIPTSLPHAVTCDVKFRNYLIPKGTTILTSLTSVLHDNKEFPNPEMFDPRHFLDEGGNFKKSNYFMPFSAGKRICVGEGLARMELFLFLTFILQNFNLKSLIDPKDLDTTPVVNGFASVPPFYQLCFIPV
% is scaled to controls: 0 for no effect and ±100 for the full control effect.

Structure (SMILES) | activity, negative = inhibition | AC50
CN(C)CCCn1cc(C2=C(c3c[nH]c4ccccc34)C(=O)NC2=O)c2ccccc21 | -39.8% | 
S=C(S)NCCN1CCNCC1 | -11.3% [at 11.4 µM] | 
CCc1nnc(NC(=O)c2c(C)nn(-c3ccccc3)c2Cl)s1 |  | 20 µM (active)
Nc1c(OCC(=O)O)ccc2cc(S(=O)(=O)O)ccc12 | -19.3% [at 11.4 µM] | 
C[N+](C)(C)c1ccc([C@H](N)C(=O)O)cc1 | -19.4% [at 11.4 µM] | 
Oc1c(Br)cc(CN(Cc2cc(Br)c(O)c(Br)c2)C2CCCCC2)cc1Br | -5.38% [at 11.4 µM] | 
CN(C)c1ccc(-c2cc(N(C)Cc3ccco3)ncn2)cc1 |  | 10 µM (active)
O=C(O)c1ccccc1N/N=C\c1ccnc2ccccc12 |  | 15.8 µM (active)
O=C(c1ccncc1)N1CCC2(CC1)CN(c1ncccn1)C2 | -28.5% | 
CC12COC3(C(=O)Nc4nccs4)CC1CCC32C (configuration not stated) |  | 2.24 µM (active)
O=C(OCc1nc2ccccc2[nH]1)C12CC3CC(CC(C3)C1)C2 |  | 2.51 µM (active)
O=C(c1cccs1)n1nc(-c2ccc(Cl)cc2)nc1NCc1ccco1 |  | 14.1 µM (active)
COc1ccc2[nH]cc(CCNc3nc(-c4ccccc4OC)nc4ccccc34)c2c1 |  | 5.01 µM (active)
O=C(CSc1nnc(CNc2ccccc2)o1)N1CCCc2ccccc21 |  | 4.47 µM (active)
CCc1nc(SCC(=O)N2CCCc3ccccc32)c2oc3ccccc3c2n1 |  | 3.98 µM (active)
COc1ccc(-c2noc(CCCC(=O)NCCc3ccccc3)n2)cc1OC |  | 7.08 µM (active)
Oc1cccc2ccc(SSc3ccc4cccc(O)c4n3)nc12 |  | 3.16 µM (active)
CCOC(=O)c1c(NC(C)=O)sc2c(OC)cccc12 | -21.9% | 
Cn1c(SCC(=O)Nc2ccccc2)nc(O)cc1=O |  | 22.4 µM (active)

Structure (SMILES) | activity, negative = inhibition | AC50
O=C1C2=C(NC(=S)NC2c2ccc(Cl)cc2)NC(c2ccc(Cl)cc2)N1c1ccc(Cl)cc1 (configuration not stated) |  | 2.24 µM (active)
COc1ccc(/C=N/NC(=O)c2ccn[nH]2)cc1COc1ccc(F)cc1 |  | 3.55 µM (active)
COc1cc(C2C(C#N)=C(N)OC3=C2C(=O)CCC3)c([N+](=O)[O-])cc1OC (configuration not stated) | -22.1% | 
O=C(O)c1nn(-c2ccccc2)ccc1=O | -12% | 
C=C1C(=O)O[C@@H]2[C@H]3O[C@]3(C)CCC=C(C)CC[C@@H]12 | -30% | 
C=CCOc1c2ccc(C(=O)NC3CCCc4ccccc43)cc2nn1C (configuration not stated) |  | inactive
Cc1cccc(CNc2ncnc3ccc(-c4c(C)noc4C)cc23)c1 |  | 5.01 µM (active)
O=c1c(-c2ccc(Cl)cc2)nc2cnc(N3CCOCC3)nc2n1CCc1ccccc1 | -18.1% | 
CN1CCC2(CC1)CCN(C(=O)c1ccncc1)CC2 | 25.7% | 
CCC(C)(C)c1ccc(Oc2cccc(C(=O)O)c2)cc1 | -38.4% [at 11.4 µM] | 
C=CCn1c(=O)c2c(nc(Br)n2Cc2ccccc2Cl)n(C)c1=O |  | 0.794 µM (active)
CCC1CCCCN1CCn1c(=S)[nH]c2cc(OC)c(OC)cc2c1=O (configuration not stated) | 2.9% | 
C=CC[n+]1c(-c2ccc(C)cc2)csc1NNC(=O)Nc1ccccc1 |  | 5.01 µM (active)
COc1cc(NC(=O)c2ccccc2)c(OC)cc1NC(=O)CN1CCN(c2ccccn2)CC1 |  | 17.8 µM (active)
Cc1ccc(CN2C(=O)CCC2C(=O)NCc2cccnc2)cc1 (configuration not stated) |  | 22.4 µM (active)
COc1ccc(C(=O)N2CCC3(CCCN(Cc4ccccc4OC)C3)CC2)cc1 | -4.97% | 
S=c1nc[nH]c2c1ncn2Cc1ccco1 | -0.307% [at 11.4 µM] | 
CS(=O)(=O)N1CCC2(CCCN(c3ncccn3)C2)CC1 | -32% | 
CCOC(=O)c1cccc(C(=O)OCC)n1 | -3.88% | 

Structure (SMILES) | activity, negative = inhibition | AC50
CCN(CC)CCN1C(=O)c2cccc3cc(N)cc(c23)C1=O | 44.4% [at 11.4 µM] | 
Cc1cc(OC(=O)c2ccc(Cl)cc2)cc(=O)n1C | -7.64% | 
CO[C@H]1COC(=O)[C@H]2CCCN2C(=O)C/C=C\[C@@H](C)[C@H](OC)COC(=O)C/C=C\[C@@H]1C | 19.4% [at 11.4 µM] | 
CCNc1ncc2nc(CCc3ccccc3)c(=O)n(Cc3cccc(OC)c3)c2n1 |  | 6.31 µM (active)
CN(C)c1ncc2nc(-c3ccc(F)cc3)c(=O)n(Cc3cccs3)c2n1 | 4.17% | 
CN(C)C(=O)c1ccc(-c2ccc3ncnc(N4CCNCC4)c3c2)cc1 | -11.3% | 
Cn1cccc1C(=O)N1CCC2(CCCN(Cc3ccccc3)C2)CC1 | -28% | 
CC1=C(C(=O)OCc2ccccc2)C(c2cccnc2)c2c(n(C)c(=O)n(C)c2=O)N1 (configuration not stated) |  | 1 µM (active)
OC[C@H]1O[C@H](n2cnc3c(NC4CCCC4)nc(Cl)nc32)[C@@H](O)[C@@H]1O | 4.34% | 
CN(C)CCn1nnnc1SCC1=C(C(=O)O)N2C(=O)[C@@H](NC(=O)Cc3csc(N)n3)[C@@H]2SC1 | 16.7% [at 25.6 µM] | 
Cc1nc(C(=O)Nc2cccc(Cl)c2Cl)nn1-c1cc(OC(C)C)c(Cl)cc1Cl |  | 7.08 µM (active)
O=C(c1cc2sccc2n1Cc1ccccc1)N1CCN(c2nc3ccccc3s2)CC1 |  | 2.24 µM (active)
CN1CCN(CCc2ccc(Cl)c(Cl)c2)CC1 | -37.7% | 
CC(C)OC(=O)c1cc2c(ccn2C)n1CC(=O)N1CCC(Cc2ccccc2)CC1 |  | 14.1 µM (active)
CCOC(=O)c1cc(C#N)c(Oc2ccccc2OC)nc1-c1ccccc1 |  | 6.31 µM (active)
N#Cc1cccc(NC(=O)N2CCC3(CC2)CCN(C(=O)c2csnn2)CC3)c1 | 15.6% | 
c1ccc(CSc2nnc(-c3sccc3-n3cccc3)o2)cc1 |  | 2 µM (active)
CS(=O)(=O)c1ccc([C@H](O)[C@H](CO)NC(=O)C(Cl)Cl)cc1 | -51.5% [at 25.6 µM] | 
COc1ccc(N2CCN(C(=S)Nc3cccc(C)c3)CC2)cc1 | -9.17% | 
